This is part of a sample that, as a whole, favours compounds with a hit. Of some 79,000 tested, about 15% had one in any assay. Cut-off read from the data, not from the text of the source: active = growth inhibition above about 70%; inactive = the rest.
Columns and labels:
[1] = NCI Yeast Anticancer Drug Screen. Data for the rad50 strain (AID 155);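 note: 0% = growth of vehicle-only cultures of the same strain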; details: S. cerevisiae rad50 strain growth inhibition; at 50.0 µM; hits give high values
Outline: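 Growth of the mutant yeast was measured after compound exposure and referenced to vehicle-treated cultures.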

[2] = NCI Yeast Anticancer Drug Screen. Data for the mec2-1 strain (AID 157); details: S. cerevisiae mec2-1 strain, at 50.0 µM, hits give high values
Outline: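 Cells of the genetically defined mec2-1 yeast strain are incubated with test compound. Inhibition of growth is calculated against vehicle-treated controls.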

[3] = NCI Yeast Anticancer Drug Screen. Data for the sgs1 mgt1 strain (AID 161);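 note: 0% = growth of cultures given vehicle only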; details: S. cerevisiae sgs1 mgt1 strain, at 50.0 µM, hits give high values
Outline: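 Mutant yeast exposed to compound; growth scored against vehicle-only wells.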

[4] = NCI Yeast Anticancer Drug Screen. Data for the cln2 rad14 strain (AID 165);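 note: 0% = growth equal to vehicle treated cultures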; details: S. cerevisiae cln2 rad14 strain, at 50.0 µM, hits give high values
Outline: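 The screen exposed genetically defined yeast (cln2 rad14) to test compounds and scored growth inhibition relative to vehicle-treated controls.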

[5] = NCI Yeast Anticancer Drug Screen. Data for the bub3 strain (AID 167); details: S. cerevisiae bub3 mutant strain, at 50.0 µM, hits give high values
Outline: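 Whole-cell yeast assay. The mutant strain was incubated with compounds, and growth inhibition was determined by comparison with vehicle-treated cells.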

[6] = NCI Yeast Anticancer Drug Screen. Data for the mlh1 rad18 strain (AID 175); details: S. cerevisiae mlh1 rad18 strain growth inhibition; at 50.0 µM; hits give high values
Outline: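 Compound-treated yeast growth, normalised to vehicle controls. Strain bears defined DNA repair mutations.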

Measured: growth inhibition

[O-]c1n[n+](Cc2ccc(Br)cc2)no1
inactive: [1] 6.95% | [2] 15.2% | [3] -4% | [4] 1.2% | [5] 18.4% | [6] 28.3%

CCN(CC)c1ccccc1C
inactive: [1] 21.1% | [2] 9.9% | [3] -5.2% | [4] -4.95% | [5] 2.25% | [6] -0.2%

CCOc1cc(/C=N/NC(=O)c2ccccc2NC(=O)c2ccccc2)ccc1OC
inactive: [1] -21.6% | [2] 2.35% | [3] 17.8% | [4] -4.1% | [5] 5.4% | [6] 5.7%

COc1cc(CC2c3cc(OC)c(OC)cc3CCN2C)ccc1O (stereo unspecified)
inactive: [1] -22.3% | [2] -17.9% | [3] -5.75% | [4] -9.2% | [5] -15.6% | [6] -3.35%

S=C(NNC(=S)Nc1ccccc1)Nc1ccccc1
inactive: [1] -16.9% | [2] 1.7% | [3] 6.9% | [4] -1.15% | [5] -5.4% | [6] -2.2%

CCOC(=O)NC(Nc1ccc(Cl)cn1)(C(F)(F)F)C(F)(F)F
inactive: [1] -25.9% | [2] -12.5% | [3] -52.5% | [4] -25.3% | [5] -21.6% | [6] -76.2%

COc1ccc(C(=O)Cc2nc3nnc(N)n3nc2CC(=O)c2ccc(OC)cc2)cc1
inactive: [1] -9.35% | [2] 2.1% | [3] -0.75% | [4] -0.75% | [5] 16.4% | [6] 15.7%

O=[N+]([O-])c1ccc(SC2=NCCCN2)c(Cl)c1
inactive: [1] 36.7% | [2] -0.55% | [3] 33.9% | [4] 11.1% | [5] 32.6% | [6] 26.1%

CCN(c1ccc(Br)cc1)c1ccc(Br)cc1
inactive: [1] -14.2% | [2] -20.1% | [3] -23.2% | [4] -7.75% | [5] 3.75% | [6] 7.55%

C/C(=N/NS(=O)(=O)c1ccc(N)cc1)c1ccccc1
inactive: [1] 9.9% | [2] -14.8% | [3] 1.45% | [4] 15.6% | [5] -41.4% | [6] -17.8%

O=C(O)/C=C\CCCCC(=O)O
inactive: [1] 35.4% | [2] 0.95% | [3] 15.1% | [4] 6.75% | [5] 13.8% | [6] 37.5%

Cc1ccc(/C=N/NC(=O)c2ccc(C)cc2)cc1
inactive: [1] -14.9% | [2] -10.2% | [3] -4.5% | [4] -13.7% | [5] -16.2% | [6] -11.9%

O=C1C[C@H]2CCCC[C@@H]2O1
inactive: [1] 2% | [2] 3.55% | [3] 26.5% | [4] 39.1% | [5] -13.5% | [6] -6%

O=C(CSCC(=O)c1ccc([N+](=O)[O-])cc1)c1ccc([N+](=O)[O-])cc1
inactive: [1] -19.4% | [2] -29.6% | [3] 9.85% | [4] -0.65% | [5] -20.1% | [6] -5%

C=C1CN(C2=NCCO2)C1
inactive: [1] -17.6% | [2] -39.6% | [3] -5.65% | [4] -12.9% | [5] -13.6% | [6] 4.05%

COc1ccc(NC(=O)c2cccc([N+](=O)[O-])c2)cc1
inactive: [1] 8.1% | [2] 23.1% | [3] 24.6% | [4] 1.8% | [5] 4.1% | [6] 5.8%

CC(C)n1c(=S)[nH]c2c(=O)[nH]c(=O)[nH]c21
inactive: [1] -30.9% | [2] -22.4% | [3] 0.05% | [4] -53.2% | [5] 10.8% | [6] -17.4%

COc1cccc(C2ON=C(c3ccccc3)N2C23CC4CC(CC(C4)C2)C3)c1 (stereo unspecified)
inactive: [1] 8.5% | [2] -3.4% | [3] -34.2% | [4] -6.7% | [5] 10.1% | [6] 14.9%

CCCCCCCCCCCCCCSc1ccc2ccccc2c1
inactive: [1] -9.15% | [2] 9.3% | [3] -2.7% | [4] -20.2% | [5] -8.65% | [6] -20.3%

CN(C)c1ccc(/C=C(\C#N)c2cccc(F)c2)cc1
inactive: [1] -4.85% | [2] 0.3% | [3] 1.5% | [4] -14.2% | [5] 3.4% | [6] -20.2%

C[C@]12C(=O)OC[C@H](c3ccccc3)N1C(=O)N(Cc1ccccc1)[C@@H]2CO
inactive: [1] -27.8% | [2] -26.1% | [3] -17.6% | [4] 1.6% | [5] 17.1% | [6] -9.5%

Oc1c(N=Nc2ccccc2)c2ccccc2c2ccc3ccccc3c12
inactive: [1] -23.3% | [2] -13.7% | [3] -7.6% | [4] -15.9% | [5] -8.2% | [6] 6.85%

CCCCCCCCCCCCCCCCOCC(COS(C)(=O)=O)OS(C)(=O)=O (stereo unspecified)
inactive: [1] 20% | [2] 2.15% | [3] 12.2% | [4] 33.3% | [5] 7.9% | [6] 1.5%

COc1ccc(/C=C/C(=O)C(C)(CN(C)C)CN(C)C)cc1
inactive: [1] 0.95% | [2] -13.8% | [3] 4.95% | [4] 6.85% | [5] -11.2% | [6] 11.8%

C#CN1C(=O)c2c(c(-c3ccccc3)c(-c3ccc(Oc4ccc(-c5c(-c6ccccc6)c6c(c(-c7ccccc7)c5-c5ccccc5)C(=O)N(C#C)C6=O)cc4)cc3)c(-c3ccccc3)c2-c2ccccc2)C1=O
inactive: [1] 7.25% | [2] 10.1% | [3] 1.9% | [4] 10.3% | [5] 1.4% | [6] 15.2%

CCNC1=C(C(=O)OCC)C(=O)CO1
inactive: [1] 34% | [2] 15.9% | [3] 24.2% | [4] 9.95% | [5] 0.3% | [6] -0.1%

CCCCCNC(=O)c1cccc(C)c1
inactive: [1] -11.1% | [2] -13.2% | [3] -7.65% | [4] -13.6% | [5] -25.4% | [6] -1.2%

C=CC(C)(C)/C=C/C=O
inactive: [1] -18.8% | [2] -15.1% | [3] -12.1% | [4] 5.65% | [5] 24.6% | [6] -32.1%

COC(OC)c1ccccc1CO
inactive: [1] -7.6% | [2] -28.5% | [3] -6.1% | [4] -41.5% | [5] 3.65% | [6] -14.8%

OCC(CN1CCCCC1)(CN1CCCCC1)CN1CCCCC1
inactive: [1] -47.8% | [2] -68.7% | [3] -14.6% | [4] -7.05% | [5] -5.2% | [6] -32.4%

C=CCSc1nc2ccc(N=Cc3ccc([N+](=O)[O-])cc3)cc2s1
inactive: [1] 2.05% | [2] -12.5% | [3] -8.7% | [4] -14.6% | [5] 5.95% | [6] -21.2%

CCCC(CCc1ccccc1)C(=O)NC(N)=O (stereo unspecified)
inactive: [1] 4.5% | [2] -5.6% | [3] 1.45% | [4] 2.55% | [5] 42.7% | [6] 1.4%

CCN(CC)CCN1C(=O)c2c(c(-c3ccccc3)c3ccccc3c2-c2ccccc2)C1=O
inactive: [1] 21.6% | [2] 35.2% | [3] 21.6% | [4] 13.2% | [5] 27.4% | [6] 28%

CC1NNC(=S)NN1
inactive: [1] -19.3% | [2] 1.35% | [3] 0.85% | [4] -9.7% | [5] 1.4% | [6] 11.8%

CN(C)c1ccc(N=Nc2ccc3nc[nH]c3c2)cc1
inactive: [1] -3.15% | [2] 6.65% | [3] 42% | [4] -6.1% | [5] -3.3% | [6] 26.5%

N[C@H](C(=O)O)[C@H]1ON=C(Cl)[C@@H]1O
inactive: [1] 7.4% | [2] 4.55% | [3] 7.25% | [4] 16.6% | [5] 11.3% | [6] -2.15%

Cn1c(Cl)cc2nc3ccccc3n2c1=O
inactive: [1] 10.2% | [2] 19.7% | [3] -1% | [4] -11.3% | [5] 11.2% | [6] 5.4%

CC(C)NC1(N(C)C)N=C(N(C)C)N=C(N(C)C)O1 (stereo unspecified)
inactive: [1] -3.65% | [2] -2.7% | [3] 2.75% | [4] 27% | [5] 9.5% | [6] -1.25%

COc1cc2c(c3oc(=O)cc(CCC(=O)O)c13)C1CC(=O)OC1O2 (stereo unspecified)
inactive: [1] 3.75% | [2] -16.6% | [3] -9.15% | [4] 1% | [5] -10.7% | [6] 10.8%

CCC(=O)SCC[N+](C)(C)C
inactive: [1] 16.1% | [2] -30.8% | [3] 0.2% | [4] 8.8% | [5] 27.6% | [6] 4.55%

O=C(CCC(=O)C1CCC/C1=N/O)Nc1ccc(Cl)cc1 (stereo unspecified)
inactive: [1] -40.4% | [2] -0.4% | [3] 7.4% | [4] 26.1% | [5] 9.55% | [6] 21.1%
